TWEAK Fn14 block: TWEAK-Fn14 signaling inhibition. inhibition, % at 10 µM. 2% of 360,000 active. AID 1159606. TWEAK-stimulated Fn14 reporter cells, luciferase luminescence, 8 h; in the data active means inhibition above about 50%
Peg3 prom inh: reduces Peg3 promoter-driven luciferase expression in HeLa; inhibition, % at 20 µM; HeLa PEG-Prom luciferase reporter, luminescence, overnight; 1.7% of 360,000 active; AID 588405;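 active means inhibition of at least 50% at 20 µM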
HIF-2a inh: inhibitors of HIF-2a; 786-0 RCC cells HIF-2a reporter, luciferase luminescence, overnight; inhibition, % at 18.8 µM; 0.72% of 360,000 active;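 active means inhibition of the luminescence signal of 40% or more relative to plate controls, in a single-dose primary screen at 18.75 µM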
CF NFkB block: cystic fibrosis NF-kB activation inhibition | KKLEB NF-kB-GFP reporter, PAF-induced, GFP fluorescence overnight | inhibition, % at 5 µM | 0.86% of 360,000 active;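 active means at least 50% inhibition at 5 µM, scaled per plate between neutral and stimulator controls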;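 further: PAF is a Pseudomonas aeruginosa culture filtrate used as stimulus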
TROY NFkB inh: inhibitors of TROY-dependent NF-kB signaling; inhibition, % at 10 µM; 0.98% of 360,000 active; Q293 LMP1-TROYcd NF-kB luciferase reporter, 4 h;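 active means compounds whose plate-normalised and pattern-corrected inhibition of the luciferase reporter signal at the single screening dose is 50% or more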
KKLEB cytotox: reduces viability of KKLEB cystic fibrosis airway cells. KKLEB CF airway cells viability, ATPlite luminescence, overnight; stronger effect = lower value; cells stimulated with P. aeruginosa culture filtrate. activity change (cytotoxicity), % at 5 µM. 0.36% of 360,000 active. AID 602141;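 active means corrected activity change at or below -50% at 5 µM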
Mdm2 MdmX conf: confirmation of inhibitors of human Mdm2/MdmX interaction, set 2; shares compounds with HIF-2a inh; SaOS-2 split-luciferase Mdm2/MdmX complementation, luminescence; inhibition, % at 8 µM; 99% of 740 active;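 active means mean inhibition of the luminescence signal across two replicates at or above 26 percent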
Target sequence (O15151 whole entry, looked up): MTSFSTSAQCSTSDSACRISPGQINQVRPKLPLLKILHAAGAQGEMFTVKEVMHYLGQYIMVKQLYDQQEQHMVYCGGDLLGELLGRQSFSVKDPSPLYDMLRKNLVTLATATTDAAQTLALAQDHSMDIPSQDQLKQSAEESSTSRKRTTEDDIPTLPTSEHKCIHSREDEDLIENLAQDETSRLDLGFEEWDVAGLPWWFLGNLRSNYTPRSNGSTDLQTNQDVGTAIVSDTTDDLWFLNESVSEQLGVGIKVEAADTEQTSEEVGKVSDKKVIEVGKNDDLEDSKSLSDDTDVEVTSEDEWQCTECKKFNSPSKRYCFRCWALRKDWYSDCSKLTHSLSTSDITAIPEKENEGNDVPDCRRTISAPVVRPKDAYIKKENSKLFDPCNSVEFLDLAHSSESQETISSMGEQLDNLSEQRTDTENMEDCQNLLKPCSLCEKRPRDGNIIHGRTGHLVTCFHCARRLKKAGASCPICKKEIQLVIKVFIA
Target sequence (Q00987 whole entry, looked up): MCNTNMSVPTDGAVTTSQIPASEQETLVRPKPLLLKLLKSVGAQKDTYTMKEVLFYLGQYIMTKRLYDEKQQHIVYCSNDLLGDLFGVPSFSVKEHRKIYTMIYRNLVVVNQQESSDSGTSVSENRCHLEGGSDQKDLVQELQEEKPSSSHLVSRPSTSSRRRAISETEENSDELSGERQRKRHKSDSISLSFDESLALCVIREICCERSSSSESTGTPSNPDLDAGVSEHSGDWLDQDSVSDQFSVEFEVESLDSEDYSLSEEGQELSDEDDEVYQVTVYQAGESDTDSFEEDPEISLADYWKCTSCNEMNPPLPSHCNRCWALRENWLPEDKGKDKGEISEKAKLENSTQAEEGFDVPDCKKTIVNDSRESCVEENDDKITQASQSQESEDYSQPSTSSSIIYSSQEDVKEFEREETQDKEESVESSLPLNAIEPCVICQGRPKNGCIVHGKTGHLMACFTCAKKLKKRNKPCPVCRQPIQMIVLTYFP
HIF-2a inh conf: HIF-2a inhibition, single concentration confirmation; inhibition, % at 18.8 µM; 786-0 RCC cells, HIF-2a luciferase reporter luminescence, overnight; shares compounds with HIF-2a inh; AID 651580; 56% of 1,800 active;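 active means mean inhibition across four replicates of at least 40 percent at the single tested concentration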
HIF-1a counter: inhibits HIF-1a reporter, a counter-screen for HIF-2a inhibitors. shares compounds with HIF-2a inh. inhibition, % at 18.8 µM. 72% of 1,800 active. MiaPaCa-2 HIF-1a luciferase reporter, desferoxamine, overnight;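 active means mean inhibition of the reporter signal across four replicates at the single tested dose of 50% or more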
Of the large screens only hits and unclear results are named; the others gave an inactive call (follow-up assays come after a bar, where shown). Hits are enriched below; roughly 3.9% of the tested compounds scored in any of these assays.

CN1CCc2c(sc(NC(=O)c3ccc([N+](=O)[O-])o3)c2C(N)=O)C1	TWEAK Fn14 block 52, Peg3 prom inh 107, HIF-2a inh 55, CF NFkB block 82, TROY NFkB inh 65 | Mdm2 MdmX conf 101 | HIF-2a inh conf 55 | HIF-1a counter 104
COC(=O)COc1ccc(NC(=O)C(c2ccccc2)c2ccccc2)cc1	HIF-2a inh 88 | HIF-2a inh conf inactive | HIF-1a counter inactive
N/C(=N\S(=O)(=O)c1cccs1)c1ccccc1	none
COCCN(Cc1ccccc1)C(=O)c1ccc2c(c1)NC(=O)CS2	none
CC1Cc2ccccc2N1C(=O)CSc1ccccn1 (stereo unspecified)	none
CC1CCCCC1NC(=O)COC(=O)/C=C/c1ccco1 (stereo unspecified)	none
N#Cc1ccc(NCC(=O)N2CCN(S(=O)(=O)c3ccccc3)CC2)cc1	none
CC(C)c1c(O)nc(SCCC(=O)O)[nH]c1=O	none
CCCCn1c2c(c(=N)c3c1CCC3)CCC2	none
COc1ccccc1-c1sc2cc3c(cc2c1-c1ccc(OCCN2CCOCC2)cc1)OCO3	none
Cc1ccccc1Nc1nc(-c2sc(NC(=O)c3ccco3)nc2C)cs1	none
COc1cc(/C=C(/C#N)c2ccccc2)ccc1Oc1ccc([N+](=O)[O-])cn1	none
COC(=O)C1C(C(=O)OC)C1(c1ccccc1)c1ccccc1 (stereo unspecified)	none
O=C(CN1CCCc2ccccc21)N1CCc2ccccc21	none
Nn1c(SCC(=O)NCCC2=CCCCC2)nnc1-c1cccnc1	none
O=C(Nc1ccc(Nc2ccncc2)cc1)c1ccc([N+](=O)[O-])cc1	Peg3 prom inh 80, HIF-2a inh 48 | HIF-2a inh conf inactive | HIF-1a counter inactive
Clc1nc(Nc2ccc(N3CCOCC3)cc2)c2ccccc2n1	none
Cc1cccc(S(=O)(=O)c2c(N)n(/N=C/c3ccccc3)c3nc4ccccc4nc23)c1	none
CC(C)n1cc(C(=O)N2CCCC(N3CCN(c4ccc(F)cc4)CC3)C2)cn1 (stereo unspecified)	none
O=C(O)c1ccc(C=C(c2nc3ccccc3s2)c2nc3ccccc3s2)cc1	HIF-2a inh 50.1 | HIF-2a inh conf 51.8 | HIF-1a counter 92.1
CN1C(=O)c2ccc(NC(=O)c3cccc4ccccc34)cc2C1=O	none
N#CCC(=O)N/N=C\c1cccc(OC/C=C/c2ccccc2)c1	Peg3 prom inh 52, HIF-2a inh 64 | HIF-2a inh conf 71 | HIF-1a counter inactive
CCc1ccc(/C=C/c2c([N+](=O)[O-])c(=O)n(C)c(=O)n2C)cc1	TWEAK Fn14 block 65, HIF-2a inh 46 | HIF-2a inh conf inactive | HIF-1a counter inactive
COc1ccc(NC(=O)CN(C)C(=O)C2(c3ccccc3)CCCC2)cc1	HIF-2a inh 51 | HIF-2a inh conf inactive | HIF-1a counter inactive
COc1cc(C2CC(c3cccs3)=NN2C(=O)CCl)ccc1OC(F)F (stereo unspecified)	Peg3 prom inh 109, CF NFkB block 104, KKLEB cytotox -88 | Mdm2 MdmX conf 103
COCCN(CC(=O)NC1CCCCC1)C(=O)/C=C/C(=O)c1ccc(OC)cc1O	TWEAK Fn14 block 74.1, Peg3 prom inh 97.4, HIF-2a inh 91.7, TROY NFkB inh 58.4 | HIF-2a inh conf 98.7 | HIF-1a counter 102.8
CC(C)(C)c1ccc(Oc2ccc(NC(=O)c3ccco3)cn2)cc1	TWEAK Fn14 block 78, HIF-2a inh 75 | HIF-2a inh conf inactive | HIF-1a counter inactive
Cc1ccc(-n2c(O)c(C=Nc3ccccc3-c3n[nH]c(=S)[nH]c3=O)c3ccccc3c2=O)c(C)c1	HIF-2a inh 43.1 | HIF-2a inh conf inactive | HIF-1a counter 85.0
CC(=O)Nc1ccc(OS(=O)(=O)c2c(C)cc(C)cc2C)cc1	HIF-2a inh 50 | HIF-2a inh conf 55 | HIF-1a counter inactive
O=C(OCn1ncc(Cl)c(Cl)c1=O)c1ccccc1Cl	TWEAK Fn14 block 104, Peg3 prom inh 102, HIF-2a inh 95, CF NFkB block 99, TROY NFkB inh 73, KKLEB cytotox -90 | HIF-2a inh conf 98 | HIF-1a counter 106
CCCCC(=NCCc1c(C)[nH]c2ccc(OC)cc12)C1=C(O)CC(c2ccccc2)CC1=O (stereo unspecified)	HIF-2a inh 41 | HIF-2a inh conf inactive | HIF-1a counter 65
CC(C)(C)c1ccc(C(=O)N2CCC3(CC2)NCCc2[nH]cnc23)cc1	none
CCC(C)(C)c1ccc(OCCCC[n+]2cccc(C)c2C)c(C(C)(C)CC)c1	TWEAK Fn14 block 52, Peg3 prom inh 107, HIF-2a inh 88 | Mdm2 MdmX conf 103 | HIF-2a inh conf 77 | HIF-1a counter 107
CCN(CC)S(=O)(=O)c1ccc(N/N=C/c2ccc(O)cc2O)nc1	none | Mdm2 MdmX conf 87
O=[N+]([O-])c1cnc(Sc2ccncn2)s1	Peg3 prom inh 110, HIF-2a inh 95, CF NFkB block 75 | Mdm2 MdmX conf 102
COC(=O)c1ccc(NC(=O)c2nc(S(=O)(=O)Cc3cccc(C)c3)ncc2Cl)cc1	TWEAK Fn14 block 71.6, Peg3 prom inh 99.0, HIF-2a inh 92.2, CF NFkB block 85.2, TROY NFkB inh 75.9, KKLEB cytotox -101.4 | Mdm2 MdmX conf 103.5 | HIF-2a inh conf 75.3 | HIF-1a counter 94.5
Cc1cccc(-c2nc(CS(=O)CC(=O)NCc3ccco3)c(C)o2)c1 (stereo unspecified)	none

Source: PubChem
